This is one part of a sample in which hits are shown more often than they occur.
BL2 CD40 inh: inhibitors of CD40-induced NF-kB signaling, primary screen, BL2 cells, luciferase reporter, single point; hit rate 0.94% among 83,000; CD40L-induced, 4 h; inhibition, % at 10 µM;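 active means mean inhibition of at least 50% with a set share of replicates also reaching that level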;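 further: 0% = neutral control wells and 100% = IKK inhibitor VII at 50 µM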
* = called active by the depositor; [ ] = remark or other dose.

SMILES | BL2 CD40 inh
O=C(COc1cccnc1[N+](=O)[O-])Nc1ncc(Cl)cc1Cl | -15
O=C(Nc1ccccc1)N1CC(=O)N2[C@@H](CO)[C@@H](c3ccc(C#CC4CCCCC4)cc3)[C@@H]2C1 | 26[25 µM]
C/C=C/c1ccc([C@H]2[C@@H](CO)N(CCC)[C@@H]2CNC(=O)NC2CCCC2)cc1 | -1[25 µM]
c1ccc2sc(-c3ccncc3)nc2c1 | -64
OCCN1CCN(CCCN2c3ccccc3Sc3ccc(Cl)cc32)CC1 | -78
COc1ccc(C=C(C(=O)c2ccccc2)C(=O)c2ccccc2)cc1 | -99
COc1ccc(Br)c(C(=O)NCCC(C)C)c1 | 0
C[C@@H]1CN([C@@H](C)CO)C(=O)c2c(c3ccccc3n2C)-c2ccccc2CO[C@H]1CN(C)C(=O)Nc1ccccc1 | 7
CCNC(=O)[C@H]1[C@H](CO)[C@H]2Cn3c(ccc(-c4cccc(F)c4)c3=O)[C@@H]1N2C(=O)c1cnccn1 | 4[25 µM]
c1ccc(-n2nnc3c(N4CCOCC4)ncnc32)cc1 | 68*
Cc1cc(C(=O)COC(=O)c2ccc3c(c2)OCO3)c(C)n1Cc1cccs1 | -50
CCN1[C@@H]2Cn3c(ccc(C4=CCCCC4)c3=O)[C@H]1[C@@H](C(=O)NCCc1ccncc1)[C@@H]2CO | -10[25 µM]
COc1ccccc1C(=O)NCCC(=O)Nc1ccc(C)cn1 | 8
O=C(c1cc(-c2ccc3c(c2)OCO3)on1)N1CCCCC1 | 54*
C[C@@H]1CCCCO[C@@H](CN(C)CC2CCCCC2)[C@H](C)CN([C@@H](C)CO)C(=O)c2cc(NC(=O)Nc3ccc(C(F)(F)F)cc3)ccc2O1 | 18
N#CC(Cc1ccc(O)cc1)c1ccc(O)cc1 (centres undefined) | 12[25 µM]
C[C@@H]1CN([C@@H](C)CO)C(=O)c2c(c3ccccc3n2C)-c2ccccc2CO[C@H]1CN(C)CC1CC1 | 29
O=C(O)[C@@H]1[C@@H](CO)[C@@H]2Cn3c(ccc(/C=C/c4ccccc4)c3=O)[C@@H]2N1Cc1ccc2c(c1)OCO2 | 8[25 µM]
O=C(N[C@H]1CC[C@H](CCNS(=O)(=O)c2cccc(Cl)c2)O[C@@H]1CO)c1ccc(F)cc1 | 2
CCCCC(=O)Nc1ncc([N+](=O)[O-])s1 | -24
O=C(c1ccc2c(c1)OCO2)N1C[C@H]2[C@@H](c3ccccc31)[C@@H](CO)N2CC1CCCC1 | 18[25 µM]
O=C(/C=C/c1ccc2c(c1)OCO2)c1ccccn1 | -87
COc1ccc(NC(=O)N2C[C@@H]3N[C@H](C2)C3c2ccc(-c3cncnc3)cc2)cc1 (some centres undefined) | 19
Cc1nc(-c2ccc(F)cc2)c(CC(=O)N(C)CC(=O)Nc2cccc(F)c2)s1 | 54*
Nc1ccc(Sc2nnnn2-c2ccccc2)c(Cl)c1 | 4
SMILES | BL2 CD40 inh
C[C@H]1CN([C@@H](C)CO)C(=O)c2c(c3ccccc3n2C)-c2ccccc2CO[C@H]1CN(C)C(=O)Nc1cccc(Cl)c1Cl | 23[25 µM]
COCC(=O)N1CC(=O)N2[C@H](CO)[C@H](c3ccc(-c4ccccc4F)cc3)[C@@H]2C1 | 2[25 µM]
COc1ccc2c3c(n(C)c2c1)[C@@H](CO)N(C(=O)Nc1ccc(F)cc1)CC31CCN(C(=O)c2ccc3c(c2)OCO3)CC1 | 30[25 µM]
COc1cc2c3nnc(-c4ccccc4)c-3cn(Cc3ccc(F)cc3)c2cc1OC | 55*
COc1ccc(-c2ccc3n(c2=O)C[C@H]2[C@H](CO)[C@@H](C(=O)NCCN4CCCCC4)N(C)[C@@H]32)cc1 | -6[25 µM]
COc1ccc2[nH]cc(C3N4CC5(C)CN3CC(C)(C4)C5=O)c2c1 (centres undefined) | 8
COc1ccc(-c2ccc3n(c2=O)C[C@@H]2[C@@H](CO)[C@H](C(=O)N(C)C)[C@H]3N2Cc2cncnc2)cc1 | -6[25 µM]
C[C@@H]1CN([C@H](C)CO)C(=O)c2c(c3ccccc3n2C)-c2ccccc2CO[C@@H]1CN(C)C(=O)Nc1cccc(C(F)(F)F)c1 | 20[25 µM]
C[n+]1c2n(c3ccccc31)N=C(c1ccc(-c3ccccc3)cc1)CS2 | 70*
COc1ccc2oc(C(=O)NCCc3ccccc3)c(C)c2c1 | 58*
O=C1CNC[C@H]2[C@@H](c3ccc(C#CC4CCCCC4)cc3)[C@@H](CO)N12 | -21[25 µM]
COc1ccccc1C#Cc1ccc2c(c1)[C@H]1[C@H](CCN1S(=O)(=O)c1cccc(C)c1)[C@H](CO)N2 | 7[25 µM]
CC(=O)Nc1ncnc2c1c(-c1ccc(Cl)cc1)nn2C(C)(C)C | 7
O=C(COc1ccccc1)c1ccccc1 | -9
CC(=NNC(=O)c1ccncc1)c1ccccc1O | -48
CC(C)C[C@@H](C=O)NC(=O)[C@H](CC(C)C)NC(=O)[C@H](CC(C)C)NC(=O)OCc1ccccc1 | 64*[25 µM]
Cc1cc(C)nc(NC(N)=NC(C)c2ccccc2)n1 (centres undefined) | 26
COC(=O)c1ccc2nc(NC(=O)C(C)(C)C)sc2c1 | 79*
CC(=O)Nc1ccccc1OCC(=O)c1cc(C)n(Cc2cccs2)c1C | 14
O=C1/C(=C\c2ccc(Cl)c(Cl)c2)CN(C(=O)CCN2CCOCC2)C/C1=C/c1ccc(Cl)c(Cl)c1 | 74*
CC(=O)c1cccc(NC(=O)/C=C/c2ccc(S(=O)(=O)N3CCOCC3)cc2)c1 | 8
O=C(N1CCOCC1)N1CCN(S(=O)(=O)c2ccc(Cl)cc2)C1 | 6
CC(=O)N(C)C[C@@H]1Oc2ccc(NS(C)(=O)=O)cc2CC(=O)N(C)C[C@H]1C | 0
COC(=O)C[C@@H]1CC[C@H]2[C@@H](COc3ccc(NC(=O)Nc4cccc(C#N)c4)cc3C(=O)N2C)O1 | -6[25 µM]
O=C(C1CCC1)N1CC(=O)N2[C@H](CO)[C@H](c3ccc(C#CCc4ccccc4)cc3)[C@H]2C1 | 71*
SMILES | BL2 CD40 inh
COc1cccc(C#Cc2ccc([C@@H]3[C@@H](C#N)N(C(=O)C4CCCC4)[C@@H]3CO)cc2)c1 | -27
CC(C)(C)[S@@](=O)N1Cc2cc(C(=O)N[C@@H]3CCN(Cc4ccccc4)C3)nc(-c3cccc(-c4cncnc4)c3)c2[C@H]1CCO | -5
CCN1C(=O)C(CC(=O)Nc2ccc(F)cc2)N(Cc2ccc3c(c2)OCO3)C1=S (centres undefined) | -8
CCCNC(=O)N1CC2(CCN(C(=O)Cc3cccnc3)CC2)c2c([nH]c3cc(OC)ccc23)[C@H]1CO | -25[25 µM]
CC(C)NC(=O)N(C)C[C@@H]1OCc2ccccc2-c2ccccc2C(=O)N([C@@H](C)CO)C[C@H]1C | -15
O=C(Nc1cc(F)ccc1F)N1CC(=O)N2[C@@H](CO)[C@H](c3ccc(/C=C/c4ccccc4)cc3)[C@@H]2C1 | 10[25 µM]
CCN(CC(=O)Nc1ccc(NC(C)=O)cc1)C(=O)C1CCCC1 | 1
C=C1C(=O)OC2CC1C(O)CC(C)=CCCC(C)=CC(O)CC2C (centres undefined) | 87*
COc1ccc(S(=O)(=O)N(C)C[C@H]2OCCCC[C@H](C)Oc3ccc(NC(=O)Nc4ccc(F)cc4)cc3C(=O)N([C@H](C)CO)C[C@@H]2C)cc1 | 4
CC(C)NC(=O)N(C)C[C@@H]1Oc2ccc(NS(C)(=O)=O)cc2C(=O)N(C)C[C@@H]1C | 5
